# Records with an inconclusive call do not appear. Where a call stands in place of a potency, no number is given. The source made the active and inactive calls. Calls follow the shape of the dose curve; as a rule, active = well fitted inhibition curve with a large enough effect; inconclusive = small, poorly fitted or top-dose-only effect; inactive = flat fitted curve, though single readings scatter.
# Target: Ubiquitin carboxyl-terminal hydrolase 1 (Homo sapiens) (UniProt O94782)
# Test: Inhibitors of USP1/UAF1: Pilot qHTS (AID 504865);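 also: rhodamine fluorescence freed from ubiquitin-rhodamine substrate followed over time; top concentration of the series differs between compounds; nearly all actives have a fitted effect of over 35% in size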
# Conditions: purified USP1/UAF1, Ub-rhodamine cleavage fluorescence; series mostly up to 114 µM
# How it was run: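 1nM USP1/UAF1 + cpd, 15 min RT; start w/ Ub-Rho 150nM final; kinetic FL 480/540 nm, 6 reads q60 s. Buffer 50mM HEPES pH 7.8, 0.5mM EDTA, 1mM TCEP, 0.01% Tween-20, 0.1 mg/ml BSA.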
# Chain of Ubiquitin carboxyl-terminal hydrolase 1 (Homo sapiens) (O94782 whole entry, looked up): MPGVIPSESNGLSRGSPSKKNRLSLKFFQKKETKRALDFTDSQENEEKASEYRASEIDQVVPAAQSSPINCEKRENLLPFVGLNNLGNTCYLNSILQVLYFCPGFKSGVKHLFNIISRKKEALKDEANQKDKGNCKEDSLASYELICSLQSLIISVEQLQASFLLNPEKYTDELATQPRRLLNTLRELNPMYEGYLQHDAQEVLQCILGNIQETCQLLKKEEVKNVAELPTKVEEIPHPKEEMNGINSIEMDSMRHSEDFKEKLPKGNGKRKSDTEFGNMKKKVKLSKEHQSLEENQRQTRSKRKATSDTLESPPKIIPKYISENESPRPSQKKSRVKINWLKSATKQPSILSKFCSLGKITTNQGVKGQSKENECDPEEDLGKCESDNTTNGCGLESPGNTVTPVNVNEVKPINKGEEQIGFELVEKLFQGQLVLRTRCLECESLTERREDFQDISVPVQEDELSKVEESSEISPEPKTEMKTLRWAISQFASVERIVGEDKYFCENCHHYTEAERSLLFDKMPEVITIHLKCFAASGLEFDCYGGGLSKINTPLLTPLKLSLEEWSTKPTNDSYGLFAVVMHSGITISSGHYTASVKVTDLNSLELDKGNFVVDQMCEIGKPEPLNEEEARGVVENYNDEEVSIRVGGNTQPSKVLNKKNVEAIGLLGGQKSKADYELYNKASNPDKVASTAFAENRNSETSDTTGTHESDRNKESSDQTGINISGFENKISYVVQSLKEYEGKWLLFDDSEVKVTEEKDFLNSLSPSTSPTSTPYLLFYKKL
row,Compound,Potency
1,[O]=[Bi][O][Bi]=[O],inactive
2,N=C(N)n1cccn1,inactive
3,CC1=C(/C=C/C(C)=C/C=C/C(C)=C/C(=O)Oc2c(C)c(C)c3c(c2C)CC[C@@](C)(CCC[C@H](C)CCC[C@H](C)CCCC(C)C)O3)C(C)(C)CCC1,inactive
4,CC(=O)NCCCS(=O)(=O)O,inactive
5,C[Se]CC[C@H](N)C(=O)O,inactive
6,O=C(CCCN1CCN2CCCC2C1)c1ccc(F)cc1 (stereo unspecified),inactive
7,O=C(OC1C[C@@H]2CC3C[C@H](C1)N2CC3=O)c1c[nH]c2ccccc12 (stereo partly specified),inactive
8,CCOc1ccc(S(=O)(=O)O)c2cccnc12,inactive
9,CC12CCC(C1)C(C)(C)C2=O (stereo unspecified),inactive
10,CC(C)OC(=O)Nc1ccc2nc(-c3cscn3)[nH]c2c1,inactive
11,CC1CCCCN1CCCOC(=O)c1ccccc1 (stereo unspecified),inactive
12,COC1=C(OC)C(=O)C(C/C=C(\C)CC/C=C(\C)CC/C=C(\C)CC/C=C(\C)CC/C=C(\C)CC/C=C(\C)CC/C=C(\C)CC/C=C(\C)CC/C=C(\C)CCC=C(C)C)=C(C)C1=O,inactive
13,CNC(=O)[C@H](Cc1c[nH]c2ccccc12)NC(=O)[C@@H](CC(=O)NO)CC(C)C,inactive
14,CCc1ncnc2cc(OC)c(OC)cc12,inactive
15,CCC(C)[C@@H](N)C(=O)O (stereo partly specified),inactive
16,C[N+]1(C)[C@@H]2CC(OC(=O)C(O)(c3cccs3)c3cccs3)C[C@H]1[C@@H]1O[C@@H]12 (stereo partly specified),inactive
17,CC(C)(COP(=O)(O)OP(=O)(O)OC[C@H]1O[C@@H](n2cnc3c(N)ncnc32)[C@H](O)[C@@H]1OP(=O)(O)O)C(O)C(=O)NCCC(=O)NCCS (stereo partly specified),inactive
18,c1ccc2c(c1)Sc1ccccc1N2CCN1CCCC1,inactive

row,Compound,Potency
1,OC1OC[C@@H](O)[C@H](O)[C@@H]1O (stereo partly specified),inactive
2,N#Cc1ccc2c(c1)N(CCCN1CCC(O)CC1)c1ccccc1S2,inactive
3,CC(=O)Nc1ccc(OC(C)=O)cc1,inactive
4,Cc1cccc(C)c1NC(=O)C1CCCCN1C (stereo unspecified),inactive
5,COc1ccc(/C=C/C(=O)O)cc1,inactive
6,FCOC(C(F)(F)F)C(F)(F)F,inactive
7,CC(CNC(=O)c1cccnc1)NC(=O)c1cccnc1 (stereo unspecified),inactive
8,O=P(O)(O)OP(=O)(O)O,inactive
9,c1ccc(-n2cnnn2)cc1,inactive
10,Cc1cccc(C)c1NC(=O)NC1=CCCN1C,inactive
11,OC/C=C/c1ccccc1,inactive
12,Cc1ncc(COP(=O)(O)O)c(CN)c1O,inactive
13,O=C(O)CCCC/C=C(\c1ccccc1)c1cccnc1,inactive
14,CCCC(CCC)C(=O)OC1C[C@H]2CC[C@@H](C1)[N+]2(C)C (stereo partly specified),inactive
15,O=C(Nc1ccc(O)cc1)c1ccccc1O,inactive
16,CCN(CC)C(=S)S,inactive
17,CS(=O)(=O)c1ccc([C@@H](O)[C@@H](COC(=O)CN)NC(=O)C(Cl)Cl)cc1,inactive
18,O=S(=O)(O)CC(S)CS (stereo unspecified),inactive

# From PubChem BioAssay (NCATS)
